Tgondii IFNg: inhibitors of Toxoplasma gondii growth with IFN-gamma; 3.8% of 69,000 active; activity change, negative = inhibition, % (concentration not given with the values); Toxoplasma gondii growth in IFN-gamma-treated host cells; active compounds read low; in the data active means activity change below about -70%, passing the limit was not always enough;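 further: host cells are HeLa cells infected with Toxoplasma gondii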
Each line names hits and unclear results; the compound was inactive in the other large screens; ! = not active in a repeat. This excerpt belongs to a sample that is enriched for hits.

COC(=O)CC(=O)Cc1ccccc1OC	none
c1coc(CN2Cc3ccccc3C3(CCN(c4cnccn4)CC3)C2)c1	none
CC1CCc2cc(F)ccc2N1C(=O)c1cc2cccnc2n(Cc2ccccc2F)c1=O (configuration not stated)	none
C=CCOCC1CC2OCCN(C(=O)NCc3cccnc3)C2C1 (configuration not stated)	none
Cc1ccc(F)cc1S(=O)(=O)N1CCC(c2nc(C(=O)N3CCCC3)c(C)o2)CC1	Tgondii IFNg -82
COCCN(C)C(=O)c1nc(-c2cn(-c3ccccn3)cn2)n2ccccc12	none
CC(C)N1CCc2ncn(C)c2C1C(=O)C1CCN(C)C1 (configuration not stated)	none
Cc1nc2ccccc2n1CC(O)Cn1c2ccccc2c2ccccc21 (configuration not stated)	none
CCC1CN(Cc2c(C)cc(O)cc2C)CCN1C(C)C (configuration not stated)	none
Cc1onc(-c2ccccc2)c1C(=O)Nc1cccnc1	none
O=C(c1cccc2[nH]ccc12)N1CCCC1c1nc(-c2cccc(Cl)c2)no1 (configuration not stated)	none
Cc1cc(C)cc(NC(=O)N2CCC3(CC2)Nc2cc(C)ccc2-n2cccc23)c1	Tgondii IFNg -108
Cc1nc(-c2ccc(F)cc2)sc1CCNC(=O)c1ccc(C(F)(F)F)cc1	none
COc1ccc2c3c(n(C)c2c1)[C@@H](CO)N(C(=O)Nc1ccc(F)cc1)CC31CCN(S(=O)(=O)c2cccc(C)c2)CC1	Tgondii IFNg -75
COc1cc(C(=O)N2CCC3(CC2)NC(=O)c2cc(F)ccc2N3C)cc(OC)c1OC	none
Cc1ccc2c(c1)NC1(CCN(S(=O)(=O)c3ccc(NC(=O)CC(C)C)cc3)CC1)c1cccn1-2	none
CCN1C(=O)CCc2cc(NS(=O)(=O)c3ccc(C)c(Cl)c3)ccc21	Tgondii IFNg -83
CC[N+](CC)(CC)CCC(O)(c1ccccc1)C1CCCCC1 (configuration not stated)	none
CCOC(=O)c1nc(Nc2ccc(F)c(Cl)c2)c2ccccc2n1	none
CC(C)CS(=O)(=O)N1C[C@H]2C[C@H](C(=O)NCc3ccccc3)[C@@H](C1)O2	none
CC(C)CN1CCNC(=O)C12CCN(C(=O)Cc1ccsc1)CC2	none
CCc1ccc(CNC(=O)c2nc(Nc3cccc(C)c3)c3ccccc3n2)cc1	Tgondii IFNg -98.5
CCn1ncc(Cl)c1C(=O)N1CCOC(c2ccc(Cl)cc2)C1 (configuration not stated)	none
CS(=O)(=O)N1CCc2sc(C(=O)Nc3ccccc3F)cc21	none
CCCN1C(=O)CCc2cc(NS(=O)(=O)c3ccc(Cl)c(Cl)c3)ccc21	none
CCOC(=O)c1nc(Nc2cc(C)c(Cl)cc2OC)c2ccccc2n1	none
O=C(CC1CCCC1)N1CCC2(CC1)Nc1ccc(Cl)cc1-n1cccc12	none
Cc1ncc(CN2CCSCC2)c(CO)c1O	Tgondii IFNg -76
Cc1nccn1CCC(NC(=O)c1cn(-c2ccccc2)nn1)c1ccccc1 (configuration not stated)	none
CCCc1[nH]c(=O)cc2cc(OC)c(OC)cc12	none
CCc1ccc(Nc2nc(C(=O)NCCN3CCCC3)nc3ccccc23)cc1	none
FC(F)(F)c1cc(CO[C@H]2CCCN[C@H]2c2ccccc2)cc(C(F)(F)F)c1	Tgondii IFNg -81!
Cc1noc(C2CCCN2Cc2cnn(C)c2)n1 (configuration not stated)	none
CC(C)CC(NC(=O)c1cccc(Cl)c1)C(=O)O (configuration not stated)	none
O=C(Cn1c(=O)cc(C(=O)N2CCCC2)c2ccccc21)Nc1cccc(F)c1	none
Cc1cc(C(=O)N(C)Cc2snnc2C)nc(C)n1	none
COCCN1C(=O)CCc2cc(NS(=O)(=O)c3ccc(OC)c(Cl)c3)ccc21	none
COc1ccc(-c2noc(COc3cccnc3C)n2)c(OC)c1OC	none
CN(C)CC[C@H](CSc1ccccc1)Nc1ccc(S(=O)(=O)NC(=O)c2ccc(N3CCN(Cc4ccccc4-c4ccc(Cl)cc4)CC3)cc2)cc1[N+](=O)[O-]	Tgondii IFNg -76.2
O=C1c2ccc3c4c(ccc(c24)C(=O)N1c1ccccn1)C(=O)N(c1ccccn1)C3=O	Tgondii IFNg -90
O=C(Nc1cc(F)c(Br)cc1F)C(F)(F)Sc1ccccc1	none
Cc1nn(Cc2nnc(SCc3c(F)cccc3Cl)n2C)c(C)c1Br	none
CCCc1ncncc1C(=O)N1CCCC(O)(CO)CC1 (configuration not stated)	none
Cc1ccc(-c2nnc(CNCC3OCCc4ccccc43)o2)n1C (configuration not stated)	none
Cc1cccc(-c2nc(C)c(CCNC(=O)C(=O)Nc3c(C)cccc3C)s2)c1	none
O=C(CC(Sc1ccc(Cl)cc1)c1ccc(Cl)cc1)c1ccccc1 (configuration not stated)	Tgondii IFNg -112
CN(C)c1ncc2c(n1)[C@H]1CN(C(=O)c3ccccc3)C[C@@H]1S(=O)(=O)C2	none
CCc1cnc(C)nc1NC(C)c1nncn1C (configuration not stated)	none
CN1C[C@H](C(=O)N[C@]2(C)O[C@@]3(O)[C@@H]4CCCN4C(=O)[C@H](Cc4ccccc4)N3C2=O)C[C@@H]2c3cccc4[nH]cc(c34)C[C@H]21	none
COc1cccc(-c2ccc(C3[C@@H]4CN(S(=O)(=O)Cc5ccccc5)C[C@H]3N4)cc2)c1 (some centres not stated)	Tgondii IFNg -81.0
FC(F)(F)CCc1ccnc(NCc2ccc3c(c2)OCCCO3)n1	none
O=C(NCCCc1ccccc1)c1nc(Nc2ccccc2)c2ccccc2n1	none
COc1ccc(S(=O)(=O)N2CCC3(CC2)Nc2cc(F)ccc2-n2cccc23)cc1Cl	none
COc1cccc(-c2ccc3c(c2)O[C@H](CN(C)Cc2cccnc2)[C@H](C)CN([C@@H](C)CO)S3(=O)=O)c1	none
C=CCOc1ccc(Cl)cc1C(=O)NCc1c(C)n[nH]c1C	none
Cc1nnsc1-c1nc(-c2ccc(Cl)s2)cs1	Tgondii IFNg -85
Cc1cccc(-c2nc(Cn3nnc(C(=O)NCc4cccc(Br)c4)c3C)c(C)o2)c1	Tgondii IFNg -98
O=S(=O)(NCCSc1ccc(Cl)cc1)c1cccs1	none
CS(=O)(=O)NC1CCN(C(=O)c2cn(-c3ccccc3)nn2)CC1	none
O=C1N(Cc2ccccc2)C(=O)C2(CCN(CC3CC=CCC3)CC2)N1CCc1ccccc1 (configuration not stated)	none
Cc1ccc(S(=O)(=O)N(C)C[C@H]2Oc3cc(C#CC4CCCC4)ccc3S(=O)(=O)N([C@@H](C)CO)C[C@H]2C)cc1	Tgondii IFNg -132
CCN1C(=O)CCc2cc(NS(=O)(=O)c3ccc(C(F)(F)F)cc3)ccc21	Tgondii IFNg -103
Cc1oc(-c2cccc(C(F)(F)F)c2)nc1CN1CCCC(C(N)=O)C1 (configuration not stated)	none
COCC(=O)Nc1ccccc1-c1ccc(C(C)N2CCCC2)cc1 (configuration not stated)	none
COc1ccc(NC(=O)c2c(O)c3cccnc3n(-c3ccc(F)cc3)c2=O)cc1OC	none
CNC(=O)N1C[C@@H]2N(c3ncccn3)CCC[C@@]2(C(=O)NCC2CC2)C1	none
Cc1cc2c(cc1Cl)C(O)CC1(CCN(CC(O)c3ccc4c(c3)CCO4)CC1)O2 (configuration not stated)	none
COc1ccc(-c2nc(NCCN(C)C3CCCCC3)c3ccccc3n2)cc1	none
Clc1cccc(Nc2nnc(-c3ccccc3)c3ccccc23)c1	none
COc1ccccc1CNC(=O)C[C@@H]1CC[C@H]2[C@@H](COC[C@@H](O)CN2Cc2ccc3c(c2)OCO3)O1	none
CC(C)c1cc(CN(C)C(=O)CC23CC4CC(CC(C4)C2)C3)no1	none
CC(C)(C)CC(C)(C)c1ccc(O)c(-n2nc3ccccc3n2)c1	none
COc1ccccc1-c1ncc(CN2CCCC2c2ccccn2)s1 (configuration not stated)	none
O=C(CCn1nnc2ccccc21)Nc1nnc(COc2ccc(F)cc2)s1	none
CC1(C)CCC(c2ccc(Cl)cc2)=C(CN2CCN(c3ccc(C(=O)NS(=O)(=O)c4ccc(N[C@H](CCN5CCOCC5)CSc5ccccc5)c(S(=O)(=O)C(F)(F)F)c4)cc3)CC2)C1	Tgondii IFNg -72.1
COC(=O)c1c(NCC2CC2)c2cccc(Cl)c2[nH]c1=O	none
CC(c1ccon1)N(C)CC(=O)Nc1nc2ccccc2[nH]1 (configuration not stated)	none

Assay outcomes deposited in PubChem BioAssay by Broad Institute.
